Reference: PubChem BioAssay AID602250 (The Scripps Research Institute Molecular Screening Center, 2012)
Hit rate of the full screen: of about 360,000 compounds, about 2,200 (0.61%) were called active. The sample holds actives, similar compounds and a random draw of the others, so the mix is not that of the screen. A number with no mark means an inactive call.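 How the source made its calls: active means inhibition above a per-plate cutoff, the plate's mean sample inhibition plus 3 SD (cut at about 24% in these data); inactive means the rest.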

Test: calcium signal blockers in parental CHO-K1 cells – cell-based, Fluo-8 calcium fluorescence, full deck, 1536-well, counter-screen for M1 antagonist project, primary screen (AID 602250);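 further: 0% = DMSO plus EC80 ATP and 100% = DMSO alone without ATP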
Settings: ATP-induced calcium, Fluo-8 fluorescence, at 3 µM, hits give high values
In the case of `COc1ccccc1-n1c(C)nc2cc(C(=O)NCc3ccc4c(c3)OCO4)ccc21`, the inhibition is reported as -1.86%.
For `CN(Cc1cccnc1)C(=O)c1cc(COc2ccc3ncccc3c2)on1`, the inhibition was 37.4% (active).
In the case of `C=CCO/N=C(\C)c1c(O)c(C)c(-c2ccccc2)n(-c2ccccc2)c1=O`, the inhibition is reported as 28% (active).
For `CC(=O)c1c(C)[nH]c(C(=O)COC(=O)c2cccc(S(=O)(=O)N(C)c3ccccc3)c2)c1C`, the inhibition was 43.1% (active).
For `O=S(=O)(NC1CCCCC1N1CCC(O)CC1)c1ccc(Cl)cc1` (configuration not stated), the inhibition was -4.04%.
With `CCC(C)CN1CCC(CO)(Cc2ccccc2Cl)CC1` (configuration not stated) the inhibition was -1.43%.
In the case of `CCC(Cc1ccccc1)NC(=O)C1CCCCC1` (configuration not stated), the inhibition is reported as 27.9% (active).
With `Cc1ccc(OCc2cc(C(=O)N(C)CCn3ccnc3C)no2)cc1C` the inhibition was -1.34%.
With `Nc1cccc(S(=O)(=O)Nc2ccc(SC(F)F)cc2)c1` the inhibition was 12.1%.
For `Cc1ccc(Sc2cc(N3CCOCC3)nc(-c3ccccc3)n2)cc1`, the inhibition was -3.23%.
Work on `O=Cc1c(NCCc2cccc(F)c2)c2ccccc2[nH]c1=O` yielded an inhibition of -10.6%.
With `Cc1cccc(NC(=O)c2ccc3nsnc3c2)c1C` the inhibition was -0.08%.
In the case of `COc1ccc(N2C(=O)CC(Sc3n[nH]c(-c4ccc(C)cc4)n3)C2=O)cc1` (configuration not stated), the inhibition is reported as 24.5% (active).
`COc1ccc(OC)c(Nc2nc3ccccc3n3cnnc23)c1` gave an inhibition of -12.2%.
With `O=C(Nc1ccncc1)c1cc2ccccc2o1` the inhibition was 23.7% (active).
`COc1ccc(-c2cc(C(=O)N(C)CC(=O)Nc3ccccc3Cl)c3ccccc3n2)cc1OC` gave an inhibition of 7.04%.
Work on `CC1CCCN(CC(O)COc2ccc3c(c2)OCO3)C1` (configuration not stated) yielded an inhibition of -7.13%.
`CCSC1=C(C#N)C(=O)n2c1cc1c2CCCC1` showed an inhibition of -1.55%.
In the case of `Cc1cc2oc(=O)cc(CN(C)Cc3ccccc3)c2cc1Cl`, the inhibition is reported as 6.2%.
`Cc1ccc(CNC(=O)CCNS(=O)(=O)c2cccc3nonc23)cc1` showed an inhibition of -10.2%.
For `Cn1c(=O)c2c(SCC(=O)N3CCOCC3)nc(C3CC3)nc2n(C)c1=O`, the inhibition was -6.78%.
Compound `Cc1ccc(NC(=O)c2sccc2C)cc1[N+](=O)[O-]` has an inhibition of -7.01%.
With `COc1ccc(Cl)cc1NC(=O)CN(C)C(=O)CCCc1c[nH]c2ccccc12` the inhibition was 2.49%.
In the case of `c1ccc(C(=NNc2nc3ccccc3s2)c2ccccn2)cc1`, the inhibition is reported as 35.5% (active).
`N#Cc1c(N)sc2c1CCN(C(=O)OCc1ccccc1)C2` gave an inhibition of -19.6%.
In the case of `Cc1cc(C)n(CC(=O)Nc2ccc([N+](=O)[O-])cc2)n1`, the inhibition is reported as -4.31%.
`CC(=O)C1=CCC(c2ccccc2)N(S(=O)(=O)c2ccc(C)cc2)C1` (configuration not stated) gave an inhibition of -16.2%.
In the case of `COCc1[nH][nH]c(=O)c1C=Nc1ccc(F)cc1F`, the inhibition is reported as 3.8%.
`CCC(CC)C(=O)Nc1cc(C(=O)OC)cc(C(=O)OC)c1` gave an inhibition of -1.71%.
With `Nc1nonc1-c1nc2ccccc2n1Cc1ccc(F)cc1` the inhibition was 24.1% (active).
In the case of `COc1ccc(C)cc1NC(=O)CN1c2cccc3cccc(c23)S1(=O)=O`, the inhibition is reported as -7.85%.
In the case of `CCOc1ccccc1N1C(=O)CC(Sc2nccc(C)n2)C1=O` (configuration not stated), the inhibition is reported as -15.2%.
With `O=C(NCCCc1ccccc1)c1cc(COc2c(F)cccc2F)on1` the inhibition was -16.9%.
For `Cc1cc(C)n2c(Nc3c(C)cccc3C)c(CCc3ccccc3)nc2n1`, the inhibition was 2.51%.
`O=C1NC[C@@H](Cc2ccc(O)cc2)N(CCc2cccc(F)c2)C1=O` gave an inhibition of -5%.
`C/C(=N/OC(=O)c1cccc(C(F)(F)F)c1)c1cnccn1` showed an inhibition of -1.12%.
In the case of `CCc1ccccc1NC(=O)c1ccc2c(c1)CCN2S(C)(=O)=O`, the inhibition is reported as 4.89%.
For `COc1ccc(CC(=O)NC2CCSc3ccccc32)cc1OC` (configuration not stated), the inhibition was -0.56%.
With `Cc1n[nH]c(=O)c2c(NC(=O)CSc3cc(Cl)ccc3Cl)oc(C)c12` the inhibition was -14.8%.
With `FC(F)(F)Oc1ccc(NC(=S)NCc2ccccc2)cc1` the inhibition was 26.5% (active).
For `c1ccc(CCN2CN=C(Nc3nc4ccccc4o3)NC2)cc1`, the inhibition was -10.1%.
Work on `CCc1nnc(NC(=O)CSCc2cc(=O)n3cc(C)sc3n2)s1` yielded an inhibition of -12.4%.
